Experimental data from the supplement of paper PMC9262897, “Low-cost anti-mycobacterial drug discovery using engineered E. coli” (Nature Communications, 2022).
Where a name gives a salt, the structure may show the parent alone. ± gives the standard deviation of the averaged measurements.

Test system: E. coli TESEC Mtb Asd
Test: growth (OD600 after 10 h); higher = more growth (less inhibition)
Details: arabinose induction (level): High; compound 0.1 mM; raw OD600 reference: median of DMSO wells 0.331, cell-free background 0.041
Experimental: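 TESEC E. coli strains in which the native enzyme is deleted and replaced by arabinose-inducible Mtb Asd, DapB, CysH or TrpD, each grown in its selective medium. Strains were screened against the Prestwick library at 0.1 mM and 1% DMSO in 384-well format at low and high arabinose induction. Growth is read as OD600 after 10 h in triplicate.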

| Structure (SMILES) | growth |
| --- | --- |
| N=c1nc(N2CCCCC2)cc(N)n1O [Minoxidil] | 0.371 ± 0.048 |
| CC(=O)NC[C@H]1CN(c2ccc(N3CCOCC3)c(F)c2)C(=O)O1 [Linezolid] | 0.072 ± 0.0052 |
| CC(O)(P(=O)(O)O)P(=O)(O)O [Etidronic acid, disodium salt] | 0.474 ± 0.015 |
| COc1ccc2cc([C@@H](C)C(=O)O)ccc2c1 [(R) -Naproxen sodium salt] | 0.484 ± 0.02 |
| NC1CCN(c2nc3c(cc2F)c(=O)c(C(=O)O)cn3-c2ccc(F)cc2F)C1 (stereo not drawn) [Tosufloxacin hydrochloride] | 0.054 ± 0.01 |
| O=C(NCCNCC(O)COc1ccc(O)cc1)N1CCOCC1 (stereo not drawn) [Xamoterol hemifumarate] | 0.447 ± 0.069 |
| Cc1cc2cc3c(C)cc(=O)oc3c(C)c2o1 [Trioxsalen] | 0.454 ± 0.015 |
| CCCCC(=O)O[C@H]1CC[C@H]2[C@@H]3CCc4cc(O)ccc4[C@H]3CC[C@]12C [Estradiol Valerate] | 0.404 ± 0.031 |
| CCCc1ncc(C[n+]2ccccc2C)c(N)n1 [Amprolium hydrochloride] | 0.359 ± 0.016 |
| COC1=C(OC)C(=O)C(CCCCCCCCCCO)=C(C)C1=O [Idebenone] | 0.0516 ± 0.0016 |
| CC(N/C(=N\C#N)Nc1ccncc1)C(C)(C)C (stereo not drawn) [Pinacidil] | 0.369 ± 0.037 |
| C[C@H]1C[C@H]2[C@@H]3CCC4=CC(=O)C=C[C@]4(C)[C@@]3(F)[C@@H](O)C[C@]2(C)[C@@]1(O)C(=O)CO [Betamethasone] | 0.273 ± 0.096 |
| Fc1ccc(C(c2ccc(F)cc2)N2CCN(C/C=C/c3ccccc3)CC2)cc1 [Flunarizine dihydrochloride] | 0.0843 ± 0.013 |
